Here are results for six compounds from ChEMBL document CHEMBL2218924, “A broad activity screen in support of a chemogenomic map for kinase signalling research and drug discovery” (Biochem J, 2013).

Assay [1] deals with Mast/stem cell growth factor receptor Kit (Homo sapiens) (UniProt P10721). Particulars: at 1 µM.
For assay [2] the target is unchanged. Particulars: at 10 µM.
Assay [3] has as its target Proto-oncogene tyrosine-protein kinase Src (Homo sapiens) (UniProt P12931). Particulars: at 1 µM.
For assay [4] the target is unchanged. Particulars: at 10 µM.
Assay [5] has as its target Serine/threonine-protein kinase mTOR (Homo sapiens) (UniProt P42345). Particulars: at 1 µM.
Assay [6] has the same target. Particulars: at 10 µM.
Assay [7] has the same target. Particulars: at 1 µM. This is another data set of the same source.
The target is the same in assay [8]. The conditions noted are these: at 10 µM. This is another data set of the same source.
Assay [9] has as its target Ribosomal protein S6 kinase beta-1 (Homo sapiens) (UniProt P23443). Particulars: at 1 µM.
The target is the same in assay [10]. Particulars: at 10 µM.
The target of assay [11] is Serine/threonine-protein kinase Nek6 (Homo sapiens) (UniProt Q9HC98). The conditions noted are these: at 1 µM.
The target is the same in assay [12]. Particulars: at 10 µM.
For assay [13], the target named is Serine/threonine-protein kinase Nek7 (Homo sapiens) (UniProt Q8TDX7). Particulars: at 1 µM.
For assay [14] the target is unchanged. Particulars: at 10 µM.
Assay [15] concerns the target T1, Serine/threonine-protein kinase NLK (Homo sapiens) (UniProt Q9UBE8).
T1 sequence (whole entry): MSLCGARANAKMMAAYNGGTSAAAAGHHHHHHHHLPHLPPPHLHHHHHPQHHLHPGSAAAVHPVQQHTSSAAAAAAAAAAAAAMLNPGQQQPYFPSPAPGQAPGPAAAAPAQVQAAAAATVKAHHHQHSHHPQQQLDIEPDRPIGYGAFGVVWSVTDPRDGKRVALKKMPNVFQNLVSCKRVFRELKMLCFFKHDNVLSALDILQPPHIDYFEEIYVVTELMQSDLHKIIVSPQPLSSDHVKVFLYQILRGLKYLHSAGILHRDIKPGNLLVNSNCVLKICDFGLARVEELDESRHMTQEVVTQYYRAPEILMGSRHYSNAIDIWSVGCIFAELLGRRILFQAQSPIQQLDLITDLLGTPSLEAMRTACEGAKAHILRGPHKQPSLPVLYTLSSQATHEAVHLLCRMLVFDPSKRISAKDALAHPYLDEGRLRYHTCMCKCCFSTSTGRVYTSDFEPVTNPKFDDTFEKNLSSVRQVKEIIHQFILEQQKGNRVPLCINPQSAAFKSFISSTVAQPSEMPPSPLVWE
Particulars: at 1 µM.

Assay [16] has as its target T1, Serine/threonine-protein kinase NLK (Homo sapiens). Particulars: at 10 µM.
The target in assay [17] is Serine/threonine-protein kinase PAK 2 (Homo sapiens) (UniProt Q13177). The conditions noted are these: at 1 µM.
For assay [18] the target is unchanged. Particulars: at 10 µM.
Assay [19] has as its target T2, Eukaryotic elongation factor 2 kinase (Homo sapiens) (UniProt O00418).
T2 sequence (whole entry): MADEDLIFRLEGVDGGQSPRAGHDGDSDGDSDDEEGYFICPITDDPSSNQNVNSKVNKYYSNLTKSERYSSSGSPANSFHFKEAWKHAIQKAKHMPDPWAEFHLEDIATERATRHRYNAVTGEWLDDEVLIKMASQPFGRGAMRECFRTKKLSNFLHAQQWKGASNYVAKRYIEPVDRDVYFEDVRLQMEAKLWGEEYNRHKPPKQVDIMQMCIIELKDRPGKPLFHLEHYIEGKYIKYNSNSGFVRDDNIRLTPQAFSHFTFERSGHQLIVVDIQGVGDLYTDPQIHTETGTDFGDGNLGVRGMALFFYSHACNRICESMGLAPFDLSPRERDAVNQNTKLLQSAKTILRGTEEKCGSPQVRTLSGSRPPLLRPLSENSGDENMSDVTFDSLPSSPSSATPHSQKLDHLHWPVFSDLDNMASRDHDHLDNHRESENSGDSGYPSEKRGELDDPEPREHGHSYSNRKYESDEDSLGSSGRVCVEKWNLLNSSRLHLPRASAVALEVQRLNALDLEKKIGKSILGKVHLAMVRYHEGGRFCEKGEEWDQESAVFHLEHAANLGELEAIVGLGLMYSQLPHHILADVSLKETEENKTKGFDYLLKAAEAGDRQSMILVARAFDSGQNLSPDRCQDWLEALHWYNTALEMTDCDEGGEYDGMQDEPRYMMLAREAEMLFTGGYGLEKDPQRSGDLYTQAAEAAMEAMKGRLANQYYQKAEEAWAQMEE
Particulars: at 1 µM.

Assay [20] addresses T2, Eukaryotic elongation factor 2 kinase (Homo sapiens). Particulars: at 10 µM.

Chain of Mast/stem cell growth factor receptor Kit (Homo sapiens) (P10721 whole entry): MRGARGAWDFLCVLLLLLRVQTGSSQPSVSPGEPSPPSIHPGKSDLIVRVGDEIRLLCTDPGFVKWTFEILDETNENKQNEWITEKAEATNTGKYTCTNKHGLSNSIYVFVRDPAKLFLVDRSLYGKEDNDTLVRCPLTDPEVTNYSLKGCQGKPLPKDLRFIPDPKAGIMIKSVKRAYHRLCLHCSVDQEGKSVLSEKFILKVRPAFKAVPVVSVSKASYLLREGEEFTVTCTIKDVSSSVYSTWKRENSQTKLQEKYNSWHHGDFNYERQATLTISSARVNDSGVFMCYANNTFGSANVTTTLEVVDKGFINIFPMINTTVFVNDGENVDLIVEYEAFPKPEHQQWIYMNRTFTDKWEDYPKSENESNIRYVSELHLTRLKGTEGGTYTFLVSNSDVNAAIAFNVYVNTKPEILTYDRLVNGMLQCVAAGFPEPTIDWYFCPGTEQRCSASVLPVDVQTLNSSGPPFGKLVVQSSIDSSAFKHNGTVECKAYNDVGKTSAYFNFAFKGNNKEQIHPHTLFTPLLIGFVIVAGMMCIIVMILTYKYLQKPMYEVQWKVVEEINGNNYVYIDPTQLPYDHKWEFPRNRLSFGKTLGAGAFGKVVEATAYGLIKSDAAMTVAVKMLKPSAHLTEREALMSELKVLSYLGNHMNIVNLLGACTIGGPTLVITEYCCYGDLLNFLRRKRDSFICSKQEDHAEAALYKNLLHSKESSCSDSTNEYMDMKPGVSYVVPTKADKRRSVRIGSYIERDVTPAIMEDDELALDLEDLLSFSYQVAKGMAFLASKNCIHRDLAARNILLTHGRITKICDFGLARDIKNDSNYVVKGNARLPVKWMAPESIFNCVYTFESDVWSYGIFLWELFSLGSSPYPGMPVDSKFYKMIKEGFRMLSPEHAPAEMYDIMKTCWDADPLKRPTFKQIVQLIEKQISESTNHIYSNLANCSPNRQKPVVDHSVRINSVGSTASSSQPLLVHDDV
Chain of Proto-oncogene tyrosine-protein kinase Src (Homo sapiens) (P12931 2-536 limits assumed): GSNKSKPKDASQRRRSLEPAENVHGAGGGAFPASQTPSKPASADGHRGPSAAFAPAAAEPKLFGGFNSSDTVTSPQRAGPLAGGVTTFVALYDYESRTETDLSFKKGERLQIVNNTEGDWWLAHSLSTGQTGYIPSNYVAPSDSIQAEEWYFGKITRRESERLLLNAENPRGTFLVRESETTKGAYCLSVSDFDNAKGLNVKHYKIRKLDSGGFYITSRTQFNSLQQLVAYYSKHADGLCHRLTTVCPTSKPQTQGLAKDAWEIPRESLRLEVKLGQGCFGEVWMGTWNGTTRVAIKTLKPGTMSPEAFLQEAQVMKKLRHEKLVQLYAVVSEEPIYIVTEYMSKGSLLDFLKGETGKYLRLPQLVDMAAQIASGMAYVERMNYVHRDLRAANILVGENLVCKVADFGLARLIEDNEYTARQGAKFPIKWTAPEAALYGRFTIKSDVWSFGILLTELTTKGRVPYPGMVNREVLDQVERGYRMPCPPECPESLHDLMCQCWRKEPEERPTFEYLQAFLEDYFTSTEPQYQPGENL
Chain of Serine/threonine-protein kinase PAK 2 (Homo sapiens) (Q13177 whole entry): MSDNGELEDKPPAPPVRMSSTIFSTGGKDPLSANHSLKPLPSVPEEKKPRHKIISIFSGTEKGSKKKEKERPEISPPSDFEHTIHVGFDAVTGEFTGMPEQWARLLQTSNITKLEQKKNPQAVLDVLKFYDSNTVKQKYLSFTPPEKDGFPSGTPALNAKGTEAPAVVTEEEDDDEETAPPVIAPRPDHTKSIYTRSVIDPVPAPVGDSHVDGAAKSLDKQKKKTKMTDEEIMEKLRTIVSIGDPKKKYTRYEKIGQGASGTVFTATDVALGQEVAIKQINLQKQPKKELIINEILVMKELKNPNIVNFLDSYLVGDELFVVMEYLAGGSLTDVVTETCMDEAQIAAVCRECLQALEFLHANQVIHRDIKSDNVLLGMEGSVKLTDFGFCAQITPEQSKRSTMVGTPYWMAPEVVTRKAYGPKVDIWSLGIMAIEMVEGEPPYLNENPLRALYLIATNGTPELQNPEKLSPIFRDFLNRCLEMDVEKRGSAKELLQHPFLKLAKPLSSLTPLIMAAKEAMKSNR
Chain of Serine/threonine-protein kinase Nek6 (Homo sapiens) (Q9HC98 whole entry): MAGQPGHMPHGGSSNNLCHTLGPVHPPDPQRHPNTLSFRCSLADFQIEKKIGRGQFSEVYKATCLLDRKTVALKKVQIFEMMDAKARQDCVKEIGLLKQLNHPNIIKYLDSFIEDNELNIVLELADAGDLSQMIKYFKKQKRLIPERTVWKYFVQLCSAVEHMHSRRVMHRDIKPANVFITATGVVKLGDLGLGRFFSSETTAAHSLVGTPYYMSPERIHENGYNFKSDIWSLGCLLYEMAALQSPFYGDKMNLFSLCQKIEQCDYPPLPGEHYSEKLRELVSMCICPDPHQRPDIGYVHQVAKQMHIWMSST
Chain of Ribosomal protein S6 kinase beta-1 (Homo sapiens) (P23443 whole entry, looked up): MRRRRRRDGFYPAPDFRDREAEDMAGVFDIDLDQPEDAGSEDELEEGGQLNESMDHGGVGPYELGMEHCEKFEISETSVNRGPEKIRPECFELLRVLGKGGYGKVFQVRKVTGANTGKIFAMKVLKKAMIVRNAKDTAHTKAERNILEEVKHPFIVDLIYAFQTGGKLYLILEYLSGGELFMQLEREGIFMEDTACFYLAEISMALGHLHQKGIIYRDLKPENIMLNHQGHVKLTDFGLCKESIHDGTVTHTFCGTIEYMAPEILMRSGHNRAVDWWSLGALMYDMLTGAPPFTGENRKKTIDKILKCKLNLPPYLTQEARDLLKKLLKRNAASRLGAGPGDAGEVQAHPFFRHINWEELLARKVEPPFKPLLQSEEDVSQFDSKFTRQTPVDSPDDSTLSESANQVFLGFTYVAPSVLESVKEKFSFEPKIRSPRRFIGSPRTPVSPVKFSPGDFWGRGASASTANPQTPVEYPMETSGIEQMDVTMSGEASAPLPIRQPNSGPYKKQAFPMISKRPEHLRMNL
Chain of Serine/threonine-protein kinase Nek7 (Homo sapiens) (Q8TDX7 whole entry, looked up): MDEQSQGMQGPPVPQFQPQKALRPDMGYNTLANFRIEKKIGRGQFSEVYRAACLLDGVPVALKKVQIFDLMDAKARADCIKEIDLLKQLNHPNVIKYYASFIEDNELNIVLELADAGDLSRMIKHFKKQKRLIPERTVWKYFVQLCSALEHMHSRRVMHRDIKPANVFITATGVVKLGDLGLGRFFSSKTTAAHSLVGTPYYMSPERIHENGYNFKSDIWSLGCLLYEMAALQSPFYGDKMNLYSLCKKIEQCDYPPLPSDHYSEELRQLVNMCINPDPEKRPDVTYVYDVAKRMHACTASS

As for `CC(C)n1cnc2/c(=N/c3cccc(Cl)c3)nc(NCCO)[nH]c21`, the residual activity (usually the signal under treatment as a percentage of the control signal) in assay [1] was determined as 108%; in assay [2], 94%; in assay [3] it was 54%; in [4], 7%; in assay [5], 114%; in assay [6], 96%. Also, the residual activity in [7] was 82%; in assay [8], 101%; in assay [9], 36%; in [10], 15%; in assay [11] it was 118% (inactive); in assay [12] it was 98%. In addition, the residual activity in [13] was 102% (inactive); in assay [14], 84% (inactive); in assay [15], 88%; in [16], 70%; in assay [17], 109%; in assay [18], 98%.
`O=C1NC(=O)/C(=C\c2ccc3nccnc3c2)S1`: the residual activity in [1] was 106%; in assay [2], 102%; in [3] it was 86%; in assay [4], 103%; in assay [19] it was 99% (inactive); in assay [20], 91%. The residual activity was 46% in [5]; 51% in [6]; 90% in assay [7]; 36% in assay [8]; 68% in assay [9]; 50% in assay [10]. Further, the residual activity in [11] was 91% (inactive); in assay [12], 96%; in assay [13] it was 100% (inactive); in assay [14], 106% (inactive); in assay [15] it was 89%; in assay [16], 55%. Further, the results for the residual activity in assay [17] and in assay [18] were 102% and 75%, respectively.
With `COc1cc2ncnc(Nc3ccc(O)c(Br)c3)c2cc1OC`, the residual activity came out at 102% in assay [1]; 103% in assay [2]; 54% in assay [3]; 18% in assay [4]; 106% in [5]; 111% in assay [6]. The residual activity was 96% in assay [7]; 101% in assay [8]; 60% in assay [9]; 31% in assay [10]; 86% (inactive) in [11]; 110% in [12]. The residual activity in [13] is 99% (inactive); in [14], 96% (inactive); in assay [15], 69%; in assay [16], 30%; in assay [17], 104%; in [18], 80%.
Consider `CCC(=O)Nc1ccc2ncnc(Nc3cccc(Br)c3)c2c1`, for which the residual activity in assay [1] was 109%; in assay [2], 103%; in assay [3], 88%; in assay [4], 89%; in assay [19] it was 94% (inactive); in assay [20], 107%. The residual activity in [5] worked out at 106%; in assay [6], 104%; in [7], 123%; in assay [8] it was 101%; in assay [9], 111%; in [10], 127%. The residual activity is 79% (inactive) in assay [11]; 110% in assay [12]; 89% (inactive) in assay [13]; 114% (inactive) in assay [14]; 91% in assay [15]; 64% in [16]. In addition, the residual activity in assay [17] is 110%; in [18] it was 84%.
Consider `O=[N+]([O-])c1ccc(-c2nc(-c3ccc(F)cc3)c(-c3ccncc3)[nH]2)cc1`, for which the residual activity was 123% in [1]; 110% in assay [2]; 113% in [3]; 90% in [4]; 108% (inactive) in assay [19]; 94% in assay [20]. Besides, the residual activity in assay [5] was 110%; in assay [6], 112%; in assay [7], 126%; in assay [8], 71%; in assay [9], 122%; in [10], 62%. The residual activity was 109% (inactive) in assay [11]; 123% in assay [12]; 99% (inactive) in assay [13]; 111% (inactive) in [14]; 31% in assay [15]; 40% in assay [16]. Besides, the figures for the residual activity in assay [17] and in assay [18] were 105% and 101%, respectively.
Turning to `O=C1Nc2cc(Br)ccc2/C1=C1/Nc2ccccc2/C1=N\O`, the residual activity in [1] is 18%; in assay [2], 21%; in assay [3], 2%; in assay [4], 3%; in assay [19] it was 94% (inactive); in assay [20], 89%. For the same compound, the residual activity in assay [5] was 76%; in assay [6], 76%; in assay [7], 119%; in [8] it was 82%; in assay [9], 30%; in assay [10], 29%. The residual activity in [11] is 108% (inactive); in [12], 106%; in assay [13], 102% (inactive); in assay [14], 85% (inactive); in assay [15], 79%; in [16], 85%. For the same compound, the values for the residual activity in assay [17] and in [18] were 75% and 88%, respectively.
